# The campaign covered roughly 66,000 compounds. About 960 (1.5%) showed an effect of 50% or more. Shown is part of a subset that was picked to be rich in strong results.
# Test system: Trypanosoma brucei
# Experiment: Trypanosoma brucei 72 hour study
# Format: functional, organism-based
# Set-up: scale not given: in the data most compounds retested in dose-response had high values
compound,measurement,setting,value
O=C(O)C(F)(F)F.O=C(O)C(F)(F)F.O=C(O)C(F)(F)F.OCCN1CCC2(CC1)CC(NCc1ccccn1)c1ccccc1O2 (stereo unspecified),Percent Effect,"30 µM, 30.03 µM",-31.61%
CC(C)SCC(=O)NCc1cc2n(n1)CCCN(C1CCCCC1)C2,Percent Effect,"30 µM, 30.03 µM",-6.203%
CC(C)NC(=O)c1csc(NC2CC2)n1,Percent Effect,"30 µM, 30.03 µM",-15.9%
CCCc1cncnc1N1CCC(NCc2ccncc2)CC1,Percent Effect,"30 µM, 30.03 µM",-66.51%
CC(=O)N1CCN(Cc2ccco2)CC2(CC(=O)N(C)C2)C1.O=C(O)C(F)(F)F (stereo unspecified),Percent Effect,"30.3 µM, […]",-65.74%
Cc1csc2c(N3CCNC(C(=O)Nc4ccc(F)cc4)C3)ncnc12 (stereo unspecified),Percent Effect,"30 µM, 30.03 µM",72.13%
CN(C)C(=O)N[C@H]1CN(Cc2ccc3c(c2)OCO3)[C@@H]2CCCO[C@H]12.O=C(O)C(F)(F)F,Percent Effect,"30.3 µM, […]",-7.695%
Cc1nn(-c2ccccc2)c(C)c1CC(=O)NC1CC(=O)N(C)C1 (stereo unspecified),Percent Effect,"30 µM, 30.03 µM",-14.36%
Cc1ccoc1C(=O)N1C[C@H](OCc2cccnc2)[C@H]2OCCC[C@H]21.O=C(O)C(F)(F)F,Percent Effect,"30 µM, 30.03 µM",55.38%
Cc1cc(C(=O)N2CCc3nc(C4CCCN4)ncc3C2)cs1.Cl (stereo unspecified),Percent Effect,"30.3 µM, […]",-23.19%
Cc1nc(C)c(S(=O)(=O)NC(=O)c2ccoc2)s1,Percent Effect,"30 µM, 30.03 µM",-10.98%
Cc1ccc(CN2CCc3onc(C(=O)N4CCCC4)c3C2)o1.O=C(O)C(F)(F)F,Percent Effect,"30.3 µM, […]",0.525%
CC(C)(C)C1CC(=O)Nc2c1cnn2Cc1ccco1 (stereo unspecified),Percent Effect,"30 µM, 30.03 µM",53.72%
Cc1ccc2c(n1)N(Cc1cccnc1)CCN(C1CCOCC1)C2.O=C(O)C(F)(F)F.O=C(O)C(F)(F)F.O=C(O)C(F)(F)F,Percent Effect,"30 µM, 30.03 µM",-18.41%
Cn1cc(CCC(=O)N2C[C@H]3CC[C@@H]2CN(Cc2cccnc2)C3)cn1,Percent Effect,"30 µM, 30.03 µM",-23.98%
CCN(CC)CCn1c(=O)oc2ccccc21.Cl,Percent Effect,"30 µM, 30.03 µM",-24.39%
Cc1nc(CCN)cc(N2CCC(O)(c3ccccc3)C2)n1 (stereo unspecified),Percent Effect,"30 µM, 30.03 µM",-28.3%
CC(C)c1ncc(CN2CCC(CO)C2)cn1.O=C(O)CC(O)(CC(=O)O)C(=O)O (stereo unspecified),Percent Effect,"30.3 µM, […]",-24.24%
O=C(NCc1cccnc1)N1CCC2(CC(=O)N(c3ccsc3)C2)C1.O=C(O)C(F)(F)F (stereo unspecified),Percent Effect,"30.3 µM, […]",-73.27%
Cc1ccsc1-c1cccc(-c2ccn(CC3CCNC3)n2)c1 (stereo unspecified),Percent Effect,"30 µM, 30.03 µM",33.01%
Cc1ccc(Oc2cc(F)ccc2O[C@@H]2CCC[C@@H](N)[C@H]2O)cc1,Percent Effect,"30.3 µM, […]",100.7%
Cc1cc(C)nc(N2CC[C@H](Oc3ccccc3F)[C@@H](O)CC2)n1,Percent Effect,"30.3 µM, […]",-2.702%
N[C@@H]1CCC[C@@H](Oc2ccc(F)cc2Oc2cccc(F)c2)[C@@H]1O,Percent Effect,"30.3 µM, […]",3.71%
CNCc1cc(F)ccc1Oc1ccc(F)cc1,Percent Effect,"30.3 µM, […]",-17.97%
CN[C@@H]1CCC[C@@H](Oc2ccccc2Oc2ccc(C)cc2)[C@@H]1O,Percent Effect,"30.3 µM, […]",101%
N[C@@H]1CCC[C@@H](Oc2ccc(F)cc2Oc2ccccc2)[C@@H]1O,Percent Effect,"30.3 µM, […]",101.1%
Cc1noc(C)c1C(=O)N[C@@H]1CC[C@@H](Oc2ccccc2)[C@@H]1O,Percent Effect,"30.3 µM, […]",-4.467%
CN(C(=O)c1ccon1)[C@@H]1CCC[C@@H](Oc2ccccc2)[C@@H]1O,Percent Effect,"30.3 µM, […]",-27.68%
Cc1noc(C)c1C(=O)N[C@@H]1CCC[C@@H](Oc2ccccc2)[C@@H]1O,Percent Effect,"30.3 µM, […]",5.859%
Cc1ccc(N2CC[C@H]3O[C@@H](C(=O)N4CCCCO4)CC[C@H]32)nn1.O=C(O)C(F)(F)F,Percent Effect,"30.3 µM, […]",-38.73%
Cc1cc(C(=O)N2CCc3nnc(N)cc3C2)c(C)n1-c1ccccc1,Percent Effect,10 µM,-23.32%
same,Percent Effect,"30.3 µM, […]",-29.37%
Cc1ccoc1-c1nnc(CN2CCn3c(C)nnc3C2)o1,Percent Effect,10 µM,-13.57%
same,Percent Effect,"30.3 µM, […]",-3.504%
CN(C)c1cc(C2CCCN(S(=O)(=O)c3cn[nH]c3)C2)ccn1 (stereo unspecified),Percent Effect,"30.3 µM, […]",-2.52%
Cc1cccc(CNc2cc(C3CCCNC3)ccn2)n1.Cl (stereo unspecified),Percent Effect,"30.3 µM, […]",3.917%
CCC1CN(C)c2ccccc2CN1C(=O)Nc1ccccc1OC (stereo unspecified),Percent Effect,"30.3 µM, […]",42.13%
CC(c1cccnc1)N(C)Cc1cc(O)c2cc(F)ccc2n1 (stereo unspecified),Percent Effect,"30 µM, 30.03 µM",-16.14%
Br.Cn1cc(CN2CCC(c3cc(COc4cccc(Cl)c4)[nH]n3)C2)cn1 (stereo unspecified),Percent Effect,"30.3 µM, […]",49.27%
O=C(O)C(F)(F)F.O=C(c1ccoc1)N1C[C@@H]2OCCN(c3ncccn3)[C@@H]2C1,Percent Effect,"30.3 µM, […]",-8.279%
Cc1cccc2[nH]c(-c3cn(C4CCNCC4)nn3)nc12,Percent Effect,"30 µM, 30.03 µM",-21.72%
Cc1ccc2[nH]c(-c3cn(C4CCNCC4)nn3)nc2c1C,Percent Effect,"30 µM, 30.03 µM",-22.65%
Cc1c(C)c(C)c2[nH]c(-c3cn(C4CCNCC4)nn3)nc2c1C,Percent Effect,"30 µM, 30.03 µM",91.25%
O=C(NCC1CC1)C1CCC2(CCN(C(=O)c3cccnc3)CC2)O1.O=C(O)C(F)(F)F (stereo unspecified),Percent Effect,"30.3 µM, […]",-34.45%
O=C([C@H]1C[C@@H]2CN(c3ncc(F)cn3)C[C@H]1O2)N1CCCC1,Percent Effect,"30.3 µM, […]",-1.674%
Cc1cccc(Cc2cc(C)nc(C3CCCNC3)c2)c1 (stereo unspecified),Percent Effect,"30.3 µM, […]",100.3%
Cc1cc(Cc2ccccc2)cc(C2CCCNC2)n1 (stereo unspecified),Percent Effect,"30.3 µM, […]",2.708%
Cc1cc(Nc2cnccn2)cc(C2CCCNC2)n1 (stereo unspecified),Percent Effect,"30.3 µM, […]",-9.252%
Cc1nc(C2CCCNC2)cc(N(C)CCc2ccccc2)n1 (stereo unspecified),Percent Effect,"30.3 µM, […]",33.93%
Cc1cc(Cc2ccccc2F)cc(C2CCCNC2)n1 (stereo unspecified),Percent Effect,"30.3 µM, […]",18.5%
Cc1cc(Cc2ccc(F)cc2)cc(C2CCCNC2)n1 (stereo unspecified),Percent Effect,"30.3 µM, […]",51.54%

# Reference: ChEMBL document CHEMBL3988442, “University of Dundee, Small-Polar-MMV Screening Library” (2021)
